Source: PubChem BioAssay (NCI)
About 83,000 compounds went through this panel and 20% of them were active in at least one assay; those are over-represented in the sample as a whole.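 Plates (96-well) were seeded with cells, treated with compound at one concentration, and incubated for 48 hours before percent growth was determined.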 Calls of active or inactive are those of the source. How the source made its calls: active means growth percent below 10; inactive means the rest.

Experiments:
Assay in all cases: NCI-60 one-dose screen, 48 h (100 = growth as untreated, 0 = no growth, -100 = all killed)
Details in all cases: 10 µM unless noted
NCI-H23 lung = system: NCI-H23 lung
NCI-H226 lung = system: NCI-H226 lung
NCI-H322M lung = system: NCI-H322M lung
HOP-62 NSCLC = system: HOP-62 NSCLC
NCI-H460 lung = system: NCI-H460 lung
HOP-92 NSCLC = system: HOP-92 NSCLC
NCI-H522 lung = system: NCI-H522 lung
A549/ATCC NSCLC = system: A549/ATCC NSCLC
786-0 renal = system: 786-0 renal
COLO 205 colon = system: COLO 205 colon
DU-145 prostate = system: DU-145 prostate
K-562 leukemia = system: K-562 leukemia
MALME-3M melanoma = system: MALME-3M melanoma
MDA-MB-231 breast = system: MDA-MB-231 breast
RXF 393 renal = system: RXF 393 renal
SF-268 CNS = system: SF-268 CNS
SF-295 CNS = system: SF-295 CNS
SF-539 CNS = system: SF-539 CNS
UACC-257 melanoma = system: UACC-257 melanoma
M14 melanoma = system: M14 melanoma

Measured: growth

FC(F)(F)c1[nH]ncc1-c1nc2ccc3n[nH]c(C#Cc4cccnc4)c3c2c2c1CCCC2
inactive: NCI-H23 lung 34.1% | NCI-H226 lung 47.5% | NCI-H322M lung 32.8% | HOP-62 NSCLC 36% | NCI-H460 lung 19.1% | HOP-92 NSCLC 71.6% | NCI-H522 lung 28.7% | A549/ATCC NSCLC 27% | 786-0 renal 30.7% | COLO 205 colon 33.4% | DU-145 prostate 45.1% | K-562 leukemia 44.6% | MALME-3M melanoma 22.8% | MDA-MB-231 breast 51.7% | RXF 393 renal 21.4% | SF-268 CNS 49.6% | SF-295 CNS 42.7% | SF-539 CNS 19.6% | UACC-257 melanoma 57.7% | M14 melanoma 27.2%

COc1ccc(C(=O)c2sc3nc(C)cc(C)c3c2N)cc1OC
active: NCI-H522 lung -13.1%
inactive: NCI-H23 lung 74.3% | NCI-H226 lung 89.8% | NCI-H322M lung 87.9% | HOP-62 NSCLC 53.4% | NCI-H460 lung 67.6% | HOP-92 NSCLC 89.7% | A549/ATCC NSCLC 60% | 786-0 renal 99.5% | COLO 205 colon 102% | DU-145 prostate 90.7% | K-562 leukemia 92.6% | MALME-3M melanoma 83.3% | MDA-MB-231 breast 56.3% | RXF 393 renal 93.9% | SF-268 CNS 60.1% | SF-295 CNS 89.8% | SF-539 CNS 92.2% | UACC-257 melanoma 95.1% | M14 melanoma 105%

CSc1nc(Nc2cccc(NC(=O)CCl)c2)c(C#N)c(-c2cccc([N+](=O)[O-])c2)n1
active: NCI-H522 lung -55.9% | K-562 leukemia 5.6%
inactive: NCI-H23 lung 40.3% | NCI-H226 lung 42.2% | NCI-H322M lung 97.4% | HOP-62 NSCLC 86.5% | NCI-H460 lung 86.8% | HOP-92 NSCLC 40.7% | A549/ATCC NSCLC 95.9% | 786-0 renal 73.2% | COLO 205 colon 35.9% | DU-145 prostate 13.4% | MALME-3M melanoma 37.3% | MDA-MB-231 breast 68.4% | RXF 393 renal 43.7% | SF-268 CNS 34% | SF-295 CNS 95.4% | SF-539 CNS 73.3% | UACC-257 melanoma 84.6% | M14 melanoma 48.7%

CC(=O)Nc1ccc(S(=O)(=O)Nc2cccc(-c3nc(-c4ccc(NC(=O)c5cccnc5)cc4Cl)no3)c2)cc1
active: SF-539 CNS 7.87%
inactive: NCI-H23 lung 42.1% | NCI-H226 lung 57.9% | NCI-H322M lung 41.6% | HOP-62 NSCLC 34.9% | NCI-H460 lung 18% | HOP-92 NSCLC 32.1% | NCI-H522 lung 11.2% | A549/ATCC NSCLC 44.2% | 786-0 renal 41.7% | COLO 205 colon 21.7% | DU-145 prostate 54.6% | K-562 leukemia 18.9% | MALME-3M melanoma 59.7% | MDA-MB-231 breast 47.5% | RXF 393 renal 76.5% | SF-268 CNS 48.2% | SF-295 CNS 42.2% | UACC-257 melanoma 35% | M14 melanoma 27.1%

COc1ccc(/C=C/C(=O)c2ccc(O)c(CN3CCN(c4cc5c(cc4F)c(=O)c(C(=O)O)cn5C4CC4)CC3)c2)cc1
inactive: NCI-H23 lung 37.7% | NCI-H226 lung 52.2% | NCI-H322M lung 22.6% | HOP-62 NSCLC 19.5% | NCI-H460 lung 51.4% | HOP-92 NSCLC 10.1% | NCI-H522 lung 16.9% | A549/ATCC NSCLC 22.3% | 786-0 renal 27.8% | COLO 205 colon 102% | DU-145 prostate 27.8% | K-562 leukemia 20.3% | MALME-3M melanoma 30.4% | MDA-MB-231 breast 50.6% | RXF 393 renal 28.3% | SF-268 CNS 30.3% | SF-295 CNS 13.1% | SF-539 CNS 18.8% | UACC-257 melanoma 42% | M14 melanoma 30.9%

CCOC(=O)c1c(C)oc2ncnc(N3CCN(C(=S)Nc4ccccc4)CC3)c12
inactive: NCI-H23 lung 90.8% | NCI-H226 lung 87.2% | NCI-H322M lung 92.3% | HOP-62 NSCLC 87.2% | NCI-H460 lung 103% | HOP-92 NSCLC 83.3% | NCI-H522 lung 80.9% | A549/ATCC NSCLC 92% | 786-0 renal 97.8% | COLO 205 colon 104% | DU-145 prostate 101% | K-562 leukemia 85% | MALME-3M melanoma 99.9% | MDA-MB-231 breast 89.1% | RXF 393 renal 90.8% | SF-268 CNS 94.1% | SF-295 CNS 96% | SF-539 CNS 91.8% | UACC-257 melanoma 98% | M14 melanoma 104%

CSc1nc(NCCO)c(C#N)c(-c2cccc([N+](=O)[O-])c2)n1
inactive: NCI-H23 lung 99.5% | NCI-H226 lung 93.1% | NCI-H322M lung 102% | HOP-62 NSCLC 91.6% | NCI-H460 lung 101% | HOP-92 NSCLC 79.4% | NCI-H522 lung 92.3% | A549/ATCC NSCLC 105% | 786-0 renal 100% | COLO 205 colon 116% | DU-145 prostate 108% | K-562 leukemia 90.8% | MALME-3M melanoma 111% | MDA-MB-231 breast 86.5% | RXF 393 renal 104% | SF-268 CNS 95.6% | SF-295 CNS 98.3% | SF-539 CNS 96.7% | UACC-257 melanoma 115% | M14 melanoma 104%

COc1ccc(/C=C/C(=O)c2cc(O)ccc2O)cc1
inactive: NCI-H23 lung 95.8% | NCI-H226 lung 94.5% | NCI-H322M lung 111% | HOP-62 NSCLC 114% | NCI-H460 lung 96.6% | HOP-92 NSCLC 70.6% | A549/ATCC NSCLC 78.6% | 786-0 renal 96.5% | COLO 205 colon 99% | DU-145 prostate 89.3% | K-562 leukemia 66.4% | MALME-3M melanoma 100% | MDA-MB-231 breast 77.4% | RXF 393 renal 81.6% | SF-268 CNS 84.4% | SF-295 CNS 111% | SF-539 CNS 88.4% | UACC-257 melanoma 75.5% | M14 melanoma 105%
active: NCI-H522 lung -23.6%
